# Biological target: RELA (p65) subunit of heterodimer;p52 subunit (Homo sapiens;Homo sapiens, UniProt Q04206;Q00653 1-307;4-332)
# Assay: protein binding microarray; high values mean tight binding
# Conditions: dsDNA, one strand shown
# RELA (p65) subunit of heterodimer;p52 subunit, sequence (Q04206 1-307, chain 1 of 2): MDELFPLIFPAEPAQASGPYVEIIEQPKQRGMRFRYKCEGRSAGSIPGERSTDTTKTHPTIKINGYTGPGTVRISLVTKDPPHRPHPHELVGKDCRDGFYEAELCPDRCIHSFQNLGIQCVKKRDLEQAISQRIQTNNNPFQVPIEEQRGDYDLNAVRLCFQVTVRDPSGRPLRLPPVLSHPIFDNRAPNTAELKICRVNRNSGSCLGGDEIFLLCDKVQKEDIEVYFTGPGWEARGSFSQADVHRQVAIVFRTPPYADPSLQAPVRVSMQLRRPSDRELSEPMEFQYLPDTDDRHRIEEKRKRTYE
# RELA (p65) subunit of heterodimer;p52 subunit, sequence (Q00653 4-332, chain 2 of 2): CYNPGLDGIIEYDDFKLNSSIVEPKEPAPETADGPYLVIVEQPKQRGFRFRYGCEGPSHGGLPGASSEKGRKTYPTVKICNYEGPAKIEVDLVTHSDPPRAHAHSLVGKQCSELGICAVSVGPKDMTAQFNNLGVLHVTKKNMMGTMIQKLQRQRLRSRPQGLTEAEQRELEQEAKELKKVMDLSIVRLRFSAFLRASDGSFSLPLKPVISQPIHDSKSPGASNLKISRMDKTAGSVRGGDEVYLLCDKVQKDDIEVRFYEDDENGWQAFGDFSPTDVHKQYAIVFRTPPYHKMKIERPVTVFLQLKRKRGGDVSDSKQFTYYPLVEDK
row,Sequence,binding signal [z-score]
1,AAGAAAGCCCT,-0.581
2,AGGATCTCCCC,1.04
3,CGATGTACCCC,0.16
4,AGATATCTCCT,-1.03
5,GGGAACGCCCT,0.418
6,AGGATAGCCCT,-0.902
7,AAGTTATCCCC,0.69
8,AGAAGGCCCCT,0.149
9,CGAAAGTTCCT,-0.651
10,CGGTTATCCCT,0.272
11,AGAAAACTCCC,0.979
12,GAAAGTGCCCC,0.365
13,AGGTTTATCCT,-0.905
14,GAAGAATCCCC,1.83
15,AAGTATGCCCC,0.0585
16,GAGTAATTCCT,-0.441
17,CAAAGTTTCCT,-0.494
18,AAATACACCCC,0.204
19,AAGAATGTCCC,0.625

row,Sequence,binding signal [z-score]
1,AAATGCTTCCC,-0.314
2,AAGATGCCCCC,0.788
3,GAGGTTGCCCT,-0.676
4,CGAAGACTCCC,-0.618
5,GGATGCATCCC,-0.685
6,GAATGCCTCCT,-0.961
7,AAGTACATCCC,-0.425
8,CAGTGACCCCT,-0.373
9,GAGGGCTCCCC,-0.108
10,GAGTGTGCCCT,-0.825
11,AGAATGCTCCC,-0.621
12,CGATGTCTCCT,-0.849
13,CGATGGGCCCT,-0.798
14,CAAGGTTCCCC,1.31
15,CAGAAGATCCT,-1.13
16,GAAATGACCCT,-0.11
17,AGGTACGCCCC,0.526
18,GGATAATCCCC,1.79
19,CGGGGACCCCT,0.693

# Biological target: RELB subunit;p50 subunit (Homo sapiens;Homo sapiens, UniProt Q01201;P19838 120-401;7-356)
# Sequence (Q01201 120-401, chain 1 of 2): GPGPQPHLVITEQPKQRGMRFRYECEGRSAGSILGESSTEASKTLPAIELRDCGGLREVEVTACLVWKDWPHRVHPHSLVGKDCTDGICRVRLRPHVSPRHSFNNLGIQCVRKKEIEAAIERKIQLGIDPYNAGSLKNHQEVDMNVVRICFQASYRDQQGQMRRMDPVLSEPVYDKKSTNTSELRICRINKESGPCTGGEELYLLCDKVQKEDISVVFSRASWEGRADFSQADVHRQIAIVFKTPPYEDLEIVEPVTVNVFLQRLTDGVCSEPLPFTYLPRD
# Sequence (P19838 7-356, chain 2 of 2): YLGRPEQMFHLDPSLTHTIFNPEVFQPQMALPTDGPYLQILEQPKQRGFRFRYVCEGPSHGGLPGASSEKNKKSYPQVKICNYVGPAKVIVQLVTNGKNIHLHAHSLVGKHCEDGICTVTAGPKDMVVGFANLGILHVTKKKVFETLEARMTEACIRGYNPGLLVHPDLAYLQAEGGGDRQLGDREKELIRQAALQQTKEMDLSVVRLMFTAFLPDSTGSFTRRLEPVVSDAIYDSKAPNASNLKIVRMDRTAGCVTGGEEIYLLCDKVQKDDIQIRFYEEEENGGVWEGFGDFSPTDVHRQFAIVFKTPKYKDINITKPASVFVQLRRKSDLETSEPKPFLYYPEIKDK
# Assay: as above
# Conditions: dsDNA, one strand shown
row,Sequence,binding signal [z-score]
1,AAGAAAGCCCT,-0.838
2,AGGATCTCCCC,1.22
3,CGATGTACCCC,0.299
4,AGATATCTCCT,-1.19
5,GGGAACGCCCT,-0.197
6,AGGATAGCCCT,-0.841
7,AAGTTATCCCC,1.26
8,AGAAGGCCCCT,0.0369
9,CGAAAGTTCCT,-0.963
10,CGGTTATCCCT,0.229
11,AGAAAACTCCC,1.35
12,GAAAGTGCCCC,0.443
13,AGGTTTATCCT,-0.943
14,GAAGAATCCCC,2.29
15,AAGTATGCCCC,0.197
16,GAGTAATTCCT,-0.739
17,CAAAGTTTCCT,-0.737
18,AAATACACCCC,0.209
19,AAGAATGTCCC,0.695

row,Sequence,binding signal [z-score]
1,AAATGCTTCCC,-0.27
2,AAGATGCCCCC,0.97
3,GAGGTTGCCCT,-0.817
4,CGAAGACTCCC,-0.262
5,GGATGCATCCC,-0.7
6,GAATGCCTCCT,-1.06
7,AAGTACATCCC,-0.551
8,CAGTGACCCCT,-0.303
9,GAGGGCTCCCC,0.159
10,GAGTGTGCCCT,-0.946
11,AGAATGCTCCC,-0.576
12,CGATGTCTCCT,-1.04
13,CGATGGGCCCT,-0.95
14,CAAGGTTCCCC,1.5
15,CAGAAGATCCT,-1.3
16,GAAATGACCCT,-0.287
17,AGGTACGCCCC,0.233
18,GGATAATCCCC,1.79
19,CGGGGACCCCT,0.578
